In PubChem BioAssay (Tox21):
Results filed as inconclusive are left out. Active and inactive are the calls of the source. Unless noted, calls follow the shape of the dose curve; as a rule, active = well fitted curve in the direction sought with a large enough effect in the repeat runs; inconclusive = weak or mixed curves; inactive = no such curve, though single readings can be large; an effect the other way counts as inactive or inconclusive.

Legend:
[1] = qHTS assay to identify small molecule agonists of the RXR signaling pathway - cell viability counter screen (AID 1159529); also: series mostly up to about 77 µM; nearly all actives have a fitted effect of over 50% in size
Procedure, shortened: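 RXR-alpha-UAS-bla HEK 293T cells in medium with 2% charcoal-stripped FBS were preincubated 5 hr, then exposed to compounds for 16 hr at 37 C. Viability was read as CellTiter-Glo luminescence after 30 min at room temperature.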

[2] = qHTS assay to identify small molecule antagonists of the retinoid acid receptor (RAR) signaling pathway - cell viability counter screen (AID 1159551); also: nearly all actives have a fitted effect of over 35% in size
Procedure, shortened: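 C3RL4 RARE-luciferase line; cpds + retinol 1 uM final, 6 h, 37 C/5% CO2; CellTiter-Glo ATP luminescence, 30 min RT.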

[3] = qHTS assay to identify small molecule antagonists of the retinoic acid receptor (RAR) signaling pathway (AID 1159552; also: nearly all actives have a fitted effect of over 50% in size)
Procedure, shortened: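 RARE-luc C3RL4 cells; cpds + 1 uM (final) retinol, 6 hr, 37 C/5% CO2; luciferase reagent, 30 min RT, luminescence readout. Inhibitors of retinol-driven signal scored.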

[4] = qHTS assay to identify small molecule agonists of the retinoic acid receptor (RAR) signaling pathway (AID 1159553); also: potency is read from the fitted curve at half-maximal effect
Procedure, shortened: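 RARE-luc C3RL4 cells; overnight attachment 37 C/5% CO2; compound (DMSO) 6 hr; luciferase reagent, 30 min RT; luminescence read-out.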

[5] = qHTS assay to identify small molecule antagonists of the estrogen related receptor (ERR) signaling pathway from Tox21 library - cell viability counter screen (AID 1224834); also: nearly all actives have a fitted effect of over 30% in size; also: potency is read from the fitted curve at half-maximal effect
Procedure, shortened: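 Multiplexed viability counter screen in ERR cells: 17.5 h compound exposure at 37 C, CellTiter-Fluor added, 30 min at 37 C/5% CO2, fluorescence read.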

[6] = biological target: Luciferin 4-monooxygenase (Photinus pyralis) (UniProt P08659); test: qHTS assay to identify small molecule inhibitors of firefly luciferase (AID 1224835); also: nearly all actives have a fitted effect of over 25% in size; also: potency is read from the fitted curve at half-maximal effect; as to activity change, negative = inhibition: series mostly up to about 120 µM
Procedure, shortened: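 Inhibition of purified Photinus luciferase is measured by luminescence. Substrate levels (D-luciferin, ATP) sit at their KM values. Each compound is tested in a concentration series.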

[7] = qHTS assay to identify small molecule agonists of the constitutive androstane receptor (CAR) signaling pathway - cell viability counter screen (AID 1224836); also: nearly all actives have a fitted effect of over 45% in size; also: potency is read from the fitted curve at half-maximal effect; as to viability change, negative = cytotoxic: series mostly up to about 92 µM
Procedure, shortened: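 HepG2 cells stably carrying hCAR and a CYP2B6-2.2kb reporter were plated 4 h, then given compounds at 15 concentrations plus PK11195 (final 0.75 uM). After 23 h at 37 C, viability was read by CellTiter-Fluor fluorescence.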

[8] = qHTS assay to identify small molecule antagonists of the constitutive androstane receptor (CAR) signaling pathway - cell viability counter screen (AID 1224837); also: nearly all actives have a fitted effect of over 45% in size; also: potency is read from the fitted curve at half-maximal effect; as to activity change, negative = cytotoxicity: series mostly up to about 92 µM
Procedure, shortened: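 Read-out: CellTiter-Fluor fluorescence after 23 hr at 37 C/5% CO2. Cells: HepG2 double-stable for hCAR and CYP2B6-2.2kb. Compounds tested at 15 concentrations in the presence of CITCO, final concentration 50 nM.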

[9] = biological target: Nuclear receptor subfamily 1 group I member 3 (Homo sapiens) (UniProt Q14994); test: qHTS assay to identify small molecule antagonists of the constitutive androstane receptor (CAR) signaling pathway (AID 1224838); also: nearly all actives have a fitted effect of over 40% in size
Procedure, shortened: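 Read-out: ONE-Glo luciferase luminescence after 30 min at room temperature. HepG2-CYP2B6-hCAR double-stable cells, compounds in 15-point titration plus 50 nM CITCO final, 24 h at 37 C/5% CO2.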

[10] = biological target: Nuclear receptor subfamily 1 group I member 3 (Homo sapiens) (UniProt Q14994); test: qHTS assay to identify small molecule agonists of the constitutive androstane receptor (CAR) signaling pathway (AID 1224839); also: nearly all actives have a fitted effect of over 15% in size; also: potency is read from the fitted curve at half-maximal effect;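 as to activation: HepG2 cells stably carrying human CAR and a CYP2B6 luciferase reporter; series mostly up to about 92 µM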
Procedure, shortened: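 HepG2 cells stably expressing hCAR and a CYP2B6-2.2kb luciferase reporter were treated with compounds at 15 concentrations plus 0.75 uM PK11195 (final) for 24 h at 37 C; luminescence was read after ONE-Glo addition.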

[11] = qHTS assay to identify small molecule antagonists of the estrogen related receptor signaling pathway with the pleiotropic PPARgamma coactivator (PGC) from Tox21 10K library - cell viability counter screen (AID 1224840; active = well fitted cell-killing curve with a large enough effect in the repeat runs, not every such curve was filed as active; also: nearly all actives have a fitted effect of over 40% in size)
Procedure, shortened: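 Fluorescence read-out of CellTiter-Fluor viability reagent, added after cells had been exposed to compound in DMSO for 17.5 h at 37 C; 30 min development at 37 C/5% CO2. Cells: PGC/ERR line, 2,000/well.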

[12] = biological target: Retinoic acid receptor RXR-alpha (Homo sapiens) (UniProt P19793); test: qHTS assay to identify small molecule agonists of the RXR signaling pathway (AID 1159527; calls by dose curve; also: nearly all actives have a fitted effect of over 35% in size; also: potency is read from the fitted curve at half-maximal effect)
Procedure, shortened: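 GeneBLAzer RXR-alpha-UAS-bla HEK 293T cells in medium with 2% charcoal-stripped FBS, pre-incubated 5 hr at 37 C, then exposed to compounds 16 hr. Beta-lactamase reporter read by FRET substrate, 2 hr room temperature, 460/530 nm emission.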

[13] = qHTS assay to identify small molecule antagonists of the estrogen related receptor signaling pathway with the pleiotropic PPARgamma coactivator (PGC) from Tox21 10K library (AID 1224841; call rule not given here; also: series mostly up to about 92 µM; actives are mostly falling curves and most rising ones were filed inactive; nearly all actives have a fitted effect of over 50% in size)
Procedure, shortened: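 Luminescence read-out (One-Glo luciferase reagent, 30 min at room temperature) from PGC/ERR cells exposed to DMSO-dissolved test compounds for 18 h at 37 C; cells, 2,000 per well, had been preincubated 6 h before compound transfer.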

[14] = qHTS assay to identify small molecule agonists of the estrogen related receptor signaling pathway with the pleiotropic PPARgamma coactivator (PGC) from Tox21 10K library (AID 1224842); also: nearly all actives have a fitted effect of over 15% in size
Procedure, shortened: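 Luminescence from One-Glo (30 min, room temperature) measured after PGC/ERR cells had 18 h at 37 C with pinned compound (23 nL in DMSO). Cells had been seeded at 2,000 per well and pre-incubated 6 h.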

[15] = qHTS assay to identify small molecule antagonists of the estrogen related receptor (ERR) signaling pathway - cell viability counter screen (AID 1224818); also: series mostly up to about 46 µM
Procedure, shortened: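 Fluorescence from CellTiter-Fluor, read 30 min after reagent addition at 37 C, measured viability of ERR cells exposed to compounds for 17.5 h. Cells had settled 6 h before dosing.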

[16] = qHTS assay to identify small molecule antagonists of the estrogen related receptor (ERR) signaling pathway (AID 1224819; also: series mostly up to about 46 µM; nearly all actives have a fitted effect of over 50% in size)
Procedure, shortened: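 Luminescence readout (One-Glo, 30 min, RT) of ERR cell line after 18 h compound exposure at 37 C; cells seeded 2,000/well, pre-incubated 6 h, compounds pinned from DMSO stocks.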

[17] = qHTS assay to identify small molecule agonists of the estrogen related receptor (ERR) signaling pathway (AID 1224820)
Procedure, shortened: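 After 6 h plating (2,000 cells/well) and 18 h compound treatment at 37 C, ERR cells were lysed with One-Glo and luminescence read after 30 min at room temperature.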

[18] = system: estrogen-related receptor alpha (ERRalpha) with PGC-1alpha coactivator, human; test: qHTS assay to identify small molecule antagonists of the estrogen related receptor signaling pathway with the pleiotropic PPARgamma coactivator (PGC) (AID 1224821; calls by dose curve)
Procedure, shortened: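 Luminescence from One-Glo luciferase reagent (30 min, room temperature) measured after 18 h compound treatment at 37 °C. Cells carry the PGC/ERR reporter and were seeded 6 h prior to dosing.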

[19] = qHTS assay to identify small molecule antagonists of the estrogen related receptor signaling pathway with the pleiotropic PPARgamma coactivator (PGC) cell viability counter screen (AID 1224822; also: series mostly up to about 46 µM)
Procedure, shortened: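 Fluorescence read-out of CellTiter-Fluor after 30 min at 37 C; PGC/ERR cells, 2,000 per well, had been exposed to DMSO-dissolved compounds for 17.5 h following a 6 h pre-incubation.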

[20] = qHTS assay to identify small molecule agonists of the estrogen related receptor signaling pathway with the pleiotropic PPARgamma coactivator (PGC) (AID 1224823)
Procedure, shortened: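 Luminescence from One-Glo reagent (30 min, room temperature) was read after 18 h compound treatment at 37 C of PGC/ERR cells plated 6 h beforehand; compounds delivered in DMSO by pin tool.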
% is scaled to controls: 0 for no effect and ±100 for the full control effect.

Chain of Retinoic acid receptor RXR-alpha (Homo sapiens) (P19793 whole entry, looked up): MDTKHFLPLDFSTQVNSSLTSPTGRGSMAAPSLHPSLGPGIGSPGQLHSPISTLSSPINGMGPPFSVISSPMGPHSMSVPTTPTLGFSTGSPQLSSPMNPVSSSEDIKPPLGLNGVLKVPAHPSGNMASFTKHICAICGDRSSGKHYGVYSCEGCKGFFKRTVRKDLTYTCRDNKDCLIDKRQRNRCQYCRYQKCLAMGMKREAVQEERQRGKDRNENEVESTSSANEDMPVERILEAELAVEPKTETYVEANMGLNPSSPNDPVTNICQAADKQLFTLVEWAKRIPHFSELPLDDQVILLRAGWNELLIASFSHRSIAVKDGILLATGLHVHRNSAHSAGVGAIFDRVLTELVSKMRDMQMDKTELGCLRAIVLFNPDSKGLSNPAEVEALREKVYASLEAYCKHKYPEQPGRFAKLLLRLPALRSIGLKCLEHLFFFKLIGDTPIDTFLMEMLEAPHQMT
Chain of Nuclear receptor subfamily 1 group I member 3 (Homo sapiens) (Q14994 whole entry, looked up): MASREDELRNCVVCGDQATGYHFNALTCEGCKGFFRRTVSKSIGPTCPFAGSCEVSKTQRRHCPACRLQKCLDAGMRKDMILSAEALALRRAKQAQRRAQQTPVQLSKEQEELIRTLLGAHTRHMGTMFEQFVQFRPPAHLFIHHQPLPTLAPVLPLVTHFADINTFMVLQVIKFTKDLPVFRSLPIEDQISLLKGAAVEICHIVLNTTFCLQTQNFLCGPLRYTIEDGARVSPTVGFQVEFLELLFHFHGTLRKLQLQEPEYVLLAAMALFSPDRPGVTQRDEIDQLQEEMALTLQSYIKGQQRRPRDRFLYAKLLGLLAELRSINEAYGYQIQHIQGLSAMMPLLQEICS
Chain of Luciferin 4-monooxygenase (Photinus pyralis) (P08659 whole entry, looked up): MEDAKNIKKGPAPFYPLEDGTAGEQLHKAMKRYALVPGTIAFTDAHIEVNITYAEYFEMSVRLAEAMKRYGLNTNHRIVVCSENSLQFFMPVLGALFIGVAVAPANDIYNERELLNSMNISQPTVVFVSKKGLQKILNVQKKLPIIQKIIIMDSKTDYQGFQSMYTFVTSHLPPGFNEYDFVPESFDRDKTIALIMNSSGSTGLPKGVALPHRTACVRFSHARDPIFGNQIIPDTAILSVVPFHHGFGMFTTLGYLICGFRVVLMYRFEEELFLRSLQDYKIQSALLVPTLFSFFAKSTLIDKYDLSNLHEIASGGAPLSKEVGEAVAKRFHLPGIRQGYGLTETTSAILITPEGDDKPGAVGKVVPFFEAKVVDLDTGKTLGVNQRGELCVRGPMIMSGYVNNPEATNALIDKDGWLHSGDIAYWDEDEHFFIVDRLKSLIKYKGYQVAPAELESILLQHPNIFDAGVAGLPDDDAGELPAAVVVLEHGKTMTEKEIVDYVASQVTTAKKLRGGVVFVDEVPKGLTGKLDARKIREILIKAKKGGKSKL

Nc1ccc2ccccc2c1S(=O)(=O)O
active: Potency [4] 24.8 µM | Potency [6] 32.4 µM | Potency [10] 22.1 µM
inactive: Potency [1] | outcome [2] | Potency [3] | Potency [5] | Potency [7] | Potency [8] | Potency [9] | Potency [11]

CC(C)C(=O)OC/C=C/c1ccccc1
active: Potency [6] 71 µM
inactive: Potency [12] | Potency [1] | outcome [2] | Potency [5] | Potency [7] | Potency [8] | Potency [9] | Potency [10] | Potency [11] | Potency [13] | Potency [14]

CC1=CC(=O)CC(C)(C)C1=O
inactive: Potency [1] | outcome [2] | Potency [3] | Potency [4] | Potency [5] | Potency [6] | Potency [7] | Potency [8] | Potency [9] | Potency [10] | Potency [11]

NC/C=C/C(=O)O
inactive: Potency [1] | outcome [2] | Potency [3] | Potency [4] | outcome [15] | outcome [16] | outcome [17] | outcome [18] | outcome [19] | outcome [20] | Potency [5] | Potency [7] | Potency [8] | Potency [9] | Potency [10] | Potency [11] | Potency [13] | Potency [14]

CCOc1ccc(NC(N)=O)cc1
inactive: Potency [1] | outcome [2] | Potency [3] | Potency [4] | Potency [5] | Potency [6] | Potency [7] | Potency [8] | Potency [9] | Potency [10] | Potency [11] | Potency [13] | Potency [14]

O=CCCc1ccccc1
inactive: Potency [1] | outcome [2] | Potency [4] | Potency [5] | Potency [6] | Potency [7] | Potency [8] | Potency [11]
active: Potency [12] 19.5 µM

C=CCCCCCCCCO
inactive: Potency [12] | Potency [1] | outcome [2] | Potency [5] | Potency [6] | Potency [7] | Potency [8] | Potency [11]

CC(=O)N(CC(O)CN(C(C)=O)c1c(I)c(C(=O)NCC(O)CO)c(I)c(C(=O)NCC(O)CO)c1I)c1c(I)c(C(=O)NCC(O)CO)c(I)c(C(=O)NCC(O)CO)c1I (configuration not stated)
inactive: Potency [1] | outcome [2] | Potency [3] | Potency [4] | Potency [5] | Potency [6] | Potency [7] | Potency [8] | Potency [9] | Potency [10] | Potency [11]

CC1=C(CC(=O)O)c2cc(F)ccc2/C1=C\c1ccc(S(C)(=O)=O)cc1
inactive: Potency [1] | outcome [2] | Potency [3] | Potency [4] | outcome [15] | outcome [16] | outcome [17] | outcome [18] | outcome [19] | outcome [20] | Potency [5] | Potency [6] | Potency [7] | Potency [8] | Potency [9] | Potency [10] | Potency [11] | Potency [13] | Potency [14]

CN1CCN(C2=Nc3cc(F)ccc3Cc3ccccc32)CC1
inactive: Potency [12] | outcome [2] | Potency [3] | Potency [4] | Potency [5] | Potency [6] | Potency [7] | Potency [8] | Potency [9] | Potency [10] | Potency [11] | Potency [13] | Potency [14]

O=c1[nH]cnc2c1ncn2[C@@H]1O[C@H](CO)[C@@H](O)[C@H]1O
inactive: Potency [12] | Potency [1] | Potency [5] | Potency [6] | Potency [7] | Potency [8] | Potency [10] | Potency [11] | Potency [13] | Potency [14]

NC(Cc1ccc(F)cc1)C(=O)O (configuration not stated)
inactive: activation [12] 12.3% [at 6.98 µM] | activity change, negative = cytotoxicity [1] 2.52% [at 6.97 µM] | activity change, negative = cytotoxicity [2] 2.5% [at 8.39 µM] | viability change, negative = cytotoxic [5] 0.439% [at 8.39 µM] | activity change, negative = inhibition [6] 1.28% [at 10.5 µM] | viability change, negative = cytotoxic [11] 2.83% [at 8.39 µM] | activity, negative = inhibition [13] 25.2% [at 8.39 µM] | activation [14] 1.4% [at 8.39 µM]

NCCCN1CCN(CCCN)CC1
inactive: Potency [1] | outcome [2] | Potency [3] | Potency [4] | Potency [5] | Potency [6] | Potency [7] | Potency [8] | Potency [9] | Potency [10] | Potency [11]

CCN(CC)CCNC(=O)COc1ccc(Cl)cc1
inactive: Potency [1] | outcome [2] | Potency [3] | Potency [4] | Potency [5] | Potency [6] | Potency [7] | Potency [8] | Potency [9] | Potency [10] | Potency [11]

Cc1cc2c(s1)Nc1ccccc1N=C2N1CCN(C)CC1
active: Potency [5] 5.96 µM | Potency [7] 8.41 µM | Potency [8] 3.35 µM
inactive: Potency [12] | outcome [2] | Potency [3] | Potency [4] | Potency [6] | Potency [9] | Potency [10] | Potency [11] | Potency [13] | Potency [14]

CCCCC(CC)COC(=O)COc1cc(Cl)c(Cl)cc1Cl (configuration not stated)
inactive: Potency [1] | outcome [2] | Potency [3] | Potency [4] | Potency [5] | Potency [6] | Potency [7] | Potency [8] | Potency [9] | Potency [10] | Potency [11]

CCOc1ccc(OCC)c(Cl)c1
inactive: Potency [1] | outcome [2] | Potency [3] | Potency [4] | Potency [5] | Potency [6] | Potency [7] | Potency [8] | Potency [9] | Potency [10] | Potency [11] | Potency [13] | Potency [14]

CNCCC(Oc1ccccc1OC)c1ccccc1 (configuration not stated)
inactive: Potency [12] | Potency [1] | outcome [2] | outcome [15] | outcome [16] | outcome [17] | outcome [18] | outcome [19] | outcome [20] | Potency [5] | Potency [6] | Potency [7] | Potency [8] | Potency [9] | Potency [10] | Potency [11] | Potency [14]

CN1CCC[C@@H]1Cc1c[nH]c2ccc(CCS(=O)(=O)c3ccccc3)cc12
inactive: Potency [12] | outcome [2] | outcome [15] | outcome [16] | outcome [17] | outcome [19] | Potency [5] | Potency [6] | Potency [7] | Potency [8] | Potency [9] | Potency [10] | Potency [11]
